Screening results: PubChem BioAssay, several laboratories
PolyA inh: inhibitors of polyadenylation in S. cerevisiae. actives 0.02% (n = 300,000). activity score, % at 12 µM. S. cerevisiae SKY197-pL101 polyadenylation reporter, beta-gal luminescence; efflux-impaired pdr1/pdr3 knockout yeast; score 100 = 6 SD above DMSO;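 active = lowest replicate activity score at least 50, where 100 means six control SD above control mean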;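 note: yeast exposed to compound for 9 h at 30 °C; higher score means more reporter readthrough which indicates perturbed polyadenylation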
p-CIP stab down: lowers stability of the mouse p/CIP coactivator protein; AID 1984; F442A p/CIP-EGFP cells, EGFP fluorescence, 16 h; Q05BA5; decrease of EGFP signal, % at 10 µM; actives 0.01% (n = 290,000);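 active = EGFP signal decrease of at least 30% at 10 µM or well 3 SD below plate mean, unless failing retest; inactive = the rest, including hits failing retest or dose response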
AHR activator: human AHR activation | P35869 | AHR-responsive luciferase reporter cells, luminescence | activation, % at 5 µM | actives 2.5% (n = 320,000); in the data active = activation above about 47%;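 note: 0% = vehicle wells and 100% = reference agonist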
Target sequence (P35869 whole entry, looked up): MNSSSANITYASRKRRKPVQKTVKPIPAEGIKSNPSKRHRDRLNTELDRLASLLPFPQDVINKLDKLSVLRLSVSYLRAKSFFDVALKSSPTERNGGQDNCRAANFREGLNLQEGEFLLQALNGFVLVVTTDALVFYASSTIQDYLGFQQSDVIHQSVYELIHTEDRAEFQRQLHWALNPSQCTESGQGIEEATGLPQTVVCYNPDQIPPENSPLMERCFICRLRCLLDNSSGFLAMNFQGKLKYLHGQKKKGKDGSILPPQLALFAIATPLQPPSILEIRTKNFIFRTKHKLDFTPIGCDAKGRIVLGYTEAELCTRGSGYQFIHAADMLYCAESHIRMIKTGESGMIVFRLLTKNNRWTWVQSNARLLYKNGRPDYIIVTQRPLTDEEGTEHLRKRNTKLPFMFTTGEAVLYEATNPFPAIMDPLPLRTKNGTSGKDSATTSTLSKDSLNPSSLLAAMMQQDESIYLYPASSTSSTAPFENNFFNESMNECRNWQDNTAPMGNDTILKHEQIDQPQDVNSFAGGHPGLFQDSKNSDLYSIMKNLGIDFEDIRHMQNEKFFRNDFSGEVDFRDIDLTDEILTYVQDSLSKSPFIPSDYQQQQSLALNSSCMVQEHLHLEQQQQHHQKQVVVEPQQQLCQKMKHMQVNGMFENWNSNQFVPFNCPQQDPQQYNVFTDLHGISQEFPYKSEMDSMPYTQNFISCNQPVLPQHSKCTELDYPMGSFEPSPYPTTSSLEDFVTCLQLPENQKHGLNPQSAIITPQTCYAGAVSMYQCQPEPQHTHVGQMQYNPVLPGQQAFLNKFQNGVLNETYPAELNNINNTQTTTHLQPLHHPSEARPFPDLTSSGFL
HIF activator: HIF pathway transcriptional activation; activation, % at 7.5 µM (by protocol); AID 1910; actives 0.32% (n = 300,000); U2OS HRE-luciferase reporter, luminescence; normalized: DMSO 0%, desferrioxamine 100%;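 active = mean activation of at least 10% of the iron chelator positive control signal, with at least half of replicates also reaching 10%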
Platelet DG rel: modulates dense granule release in human platelets. human platelet-rich plasma, SFLLRN dense granule ATP release, luminescence. inhibition, %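 (compounds screened at 7.5 µM in platelet-rich plasma)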. actives 0.22% (n = 300,000);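 active = mean replicate score, as percent of positive control, at or above 50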
AHR act confirm: confirmation of human aryl hydrocarbon receptor activators. shares compounds with AHR activator. human cells, AHR-responsive luciferase reporter, luminescence. activation, % at 9 µM. actives 87% (n = 2,300). AID 2845; in the data active = activation above about 49%;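 note: HepG2 hepatoma cells carrying a DRE-driven firefly luciferase reporter; 0% = vehicle wells and 100% = reference agonist wells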
PXR counter: activates human PXR in AHR activator counter-screen; shares compounds with AHR activator; cell-based PXR reporter, luciferase luminescence; activation, % at 11.6 µM; actives 88% (n = 2,300); AID 434939; in the data active = activation above about 11%;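 note: human hepatoma DPX-2 cells expressing full-length human PXR; 0% = DMSO and 100% = reference agonist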
Active calls of the source: *; . = no result shown. Rows were chosen to be rich in hits. Some 2.8% of all compounds tested hit in one or more screens of this group.

SMILES	PolyA inh	p-CIP stab down	AHR activator	HIF activator	Platelet DG rel	AHR act confirm	PXR counter
CN(CCO)c1c2c(nc3cc(-c4cccc(F)c4)nn13)CCCC2	-15	-1	89*	0	4	92*	64*
CC(C)C1Oc2ccccc2N(CC(=O)NCCCN2C(C)CCCC2C)C1=O (stereo unspecified)	12	6	0	0	-4	.	.
CC(=O)Oc1ccc(-c2cc3ccccc3oc2=O)cc1	-24	.	-2	2	24	.	.
Cc1cc(C)c(O)c(-c2cc(C(=O)Nc3cccnc3)[nH]n2)c1	1	-8	-2	2	13	.	.
Cc1ccc(OCCOc2ccc(Br)cc2/C=N\NC(N)=O)cc1	4	-14	92*	1	-13	27	6
CN(c1ccccc1)c1nc(-n2ccnc2)nc(-n2ccnc2)n1	-33	7	92*	-1	0	106*	29*
Cc1ccc(-c2cc(-c3cccc(F)c3)n[nH]2)c(O)c1	-18	-3	126*	8	8	142*	16*
CCOc1ccc(Oc2ccc(C(F)(F)F)cc2NC(=O)C2=COCCO2)cc1	.	.	2	.	.	.	.
CCCCC(C(=O)O)C(C)CC(=O)NNC(=O)c1ccco1 (stereo unspecified)	8	-12	-1	-1	13	.	.
Cc1ccc(-n2nc(CC#N)c(C#N)c2N)cc1	2	-2	38	0	5	.	.
Cc1ccc2nc(-c3ccncc3)[nH]c2c1	-14	4	134*	3	12	87*	21*
CCOC(=O)c1oc2cccc(O)c2c1C	9	-12	-4	5	5	.	.
C/C(=C\C(=O)c1ccccc1)NNc1nc2ccccc2s1	-38	-3	97*	1	-7	18	54*
O=C(NCc1ccccn1)c1ccc2ccccc2n1	1	-1	91*	0	-6	86*	16*
O=C(CN1CCOCC1)Nc1nc2ccc([N+](=O)[O-])cc2s1	6	-3	133*	0	4	91*	.
CCOc1ncccc1C(=O)Nc1ccc(Cl)cc1	-8	-4	117*	0	2	122*	19*
Cc1cc(C)cc(N(C(=O)c2csnn2)C(C(=O)NC2CCCC2)c2ccccn2)c1 (stereo unspecified)	-17	1	3	-13	-14	.	.
Cc1c(C(=O)NCCCN2CCOCC2)oc2c1C1(CCC2)SCCS1	13	-8	109*	1	7	95*	181*
CCCN1CCC(=O)N(CCO)CC1	-14	-5	-1	0	-3	.	.
CC(=O)Nc1cccc(OCC(=O)Nc2ccc(F)cc2)c1	8	-5	85*	1	-1	76*	.
CCNC(=S)Nc1ccc(Cl)c([N+](=O)[O-])c1	10	26	99*	0	14	50*	18*
COc1ccc(C2CC(c3cccs3)=NN2C(=O)CSc2nc3ccccc3o2)cc1 (stereo unspecified)	-1	-8	93*	0	-1	50*	45*
CN(C)c1nc(N)nc(-c2nc3ccccc3s2)n1	-19	-6	80*	.	7	167*	.
CCN(Cc1ccccc1)c1ccc(/C=C(\C#N)c2ccccn2)cc1	-7	-86	86*	3	8	70*	44*
Cc1ccc(C(=O)N2CC(=O)NC(=O)C2)cc1	-16	-2	-1	-19	1	.	.
SMILES	PolyA inh	p-CIP stab down	AHR activator	HIF activator	Platelet DG rel	AHR act confirm	PXR counter
COc1ccc2[nH]cc(/C=C/C(=O)c3ccccc3)c2c1	-3	8	6	4	16	.	.
CC(NCC(=O)Nc1cc(S(=O)(=O)N2CCOCC2)ccc1Cl)c1ccc(Cl)cc1Cl (stereo unspecified)	13	.	-2	0	-4	.	.
CCOC(=O)c1c(C)[nH]c(C)c1C(=O)CSc1nc2ccccc2n1CC	0	-16	29	-5	-3	.	.
CCCc1nn(C)c(C(=O)Nc2ccccc2)c1Cl	1	-6	82*	1	-14	89*	13*
CC1=CC(C)(C)N(C(=O)CN2C(=O)c3ccccc3C2=O)c2ccc(C)cc21	-12	-13	-1	.	-7	.	.
COc1ccccc1NC(=O)COc1ccc2c(c1)OCO2	-6	-18	5	3	-1	.	.
O=C(CN1C(=O)NC2(CCCC2)C1=O)Nc1cc(Cl)ccc1N1CCOCC1	2	.	1	1	-2	.	.
O=C(Nc1cc(Cl)cc(Cl)c1)c1cccc(OC(F)F)c1	-10	-10	81*	1	10	94*	44*
CCn1c(SCC(=O)NCC2CCCO2)nnc1-c1ccc(Cl)cc1 (stereo unspecified)	3	0	2	0	1	.	.
COc1cccc(OC)c1C(=O)Nc1nc2ccc([N+](=O)[O-])cc2s1	-26	3	81*	0	-1	75*	9
O=C(Cn1cnc2c(OCc3ccccc3)ncnc21)N[C@H](CO)Cc1cc2ccccc2[nH]1	.	.	0	.	.	.	.
COc1ccc(N2CCN(S(=O)(=O)c3cn(C)cn3)CC2)cc1	16	1	1	0	-1	.	.
Cc1nc(C)c(C(=O)N/N=C/c2c[nH]c3ccccc23)s1	8	-4	84*	4	8	47*	.
O=C(Nc1cccc(Cl)c1Cl)c1ccccc1OCC(=O)N1CCOCC1	1	9	82*	0	15	89*	49*
CC(OC(=O)c1cc(=O)[nH]c2ccccc12)C(=O)NC1CCCC1 (stereo unspecified)	.	.	9	.	.	.	.
C=CCNC(=S)N/N=C(\C)c1ccc(-n2ccnc2)cc1	-3	4	89*	-3	36	106*	19*
O=[N+]([O-])c1ccc2nc(SCc3cn4ccccc4n3)[nH]c2c1	25	0	31	2	5	.	.
COc1ccccc1NC(=O)c1ccc([N+](=O)[O-])cc1[N+](=O)[O-]	-5	-3	104*	0	-3	94*	29*
Cc1cccnc1Nc1nc(-c2ccc(F)cc2)cs1	-15	6	126*	2	-2	131*	17*
COc1ccc(-c2noc(=O)n2CC(=O)N2CCC(Cc3ccccc3)CC2)cc1	5	0	1	-1	0	.	.
O=C(NCC1CCCO1)C(=O)N/N=C/c1cccc(Cl)c1 (stereo unspecified)	3	-1	2	0	6	.	.
O=C(CSc1nc2cc(Cl)ccc2s1)NCc1ccc2c(c1)OCO2	-11	-8	108*	0	-1	82*	34*
COc1ccc2nc(NC(=O)c3ccccc3O)sc2c1	5	3	130*	-4	3	18	33*
O=C(COc1ccccc1/C=C1/NC(=O)NC1=O)Nc1ccccc1	24	1	36	0	-1	.	.
COc1ccc(CNC(=O)c2ccc3c(c2)N(C)CCS3)cc1	-4	-4	37	1	0	.	.
N#C/C(=C/c1cccs1)c1nc2ccccc2[nH]1	1	-32	117*	2	2	125*	22*
